Records with an inconclusive call do not appear. Active and inactive are the calls of the source. The calls were made as follows: active = hit-call score of the fitted dose curve at least 0.9, where 1 is the maximum; inconclusive = response in the unintended direction; inactive = score below 0.9.

The values that follow come from PubChem BioAssay (EPA / NIEHS).

rat Monoamine Oxidase, MAO-B, Central (MAOBC), Maob (gene 25750), sequence (P19643 whole entry, looked up): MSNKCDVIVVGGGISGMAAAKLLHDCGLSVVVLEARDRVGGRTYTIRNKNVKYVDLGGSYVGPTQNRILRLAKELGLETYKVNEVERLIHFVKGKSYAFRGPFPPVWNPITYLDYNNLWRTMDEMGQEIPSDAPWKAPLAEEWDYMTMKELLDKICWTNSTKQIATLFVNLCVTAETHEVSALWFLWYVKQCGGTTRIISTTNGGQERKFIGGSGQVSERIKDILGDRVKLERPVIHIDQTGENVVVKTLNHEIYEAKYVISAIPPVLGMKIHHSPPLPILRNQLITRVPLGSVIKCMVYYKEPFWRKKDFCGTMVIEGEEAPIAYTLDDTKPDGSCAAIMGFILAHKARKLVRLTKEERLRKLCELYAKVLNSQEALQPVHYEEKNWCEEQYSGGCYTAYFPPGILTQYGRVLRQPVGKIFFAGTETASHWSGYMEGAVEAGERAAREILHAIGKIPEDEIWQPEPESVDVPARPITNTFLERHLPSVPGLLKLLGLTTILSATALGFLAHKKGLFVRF
rat Constitutive Nitric Oxide Synthase (CNOS), Nos1 (gene 24598), sequence (P29476 whole entry, looked up): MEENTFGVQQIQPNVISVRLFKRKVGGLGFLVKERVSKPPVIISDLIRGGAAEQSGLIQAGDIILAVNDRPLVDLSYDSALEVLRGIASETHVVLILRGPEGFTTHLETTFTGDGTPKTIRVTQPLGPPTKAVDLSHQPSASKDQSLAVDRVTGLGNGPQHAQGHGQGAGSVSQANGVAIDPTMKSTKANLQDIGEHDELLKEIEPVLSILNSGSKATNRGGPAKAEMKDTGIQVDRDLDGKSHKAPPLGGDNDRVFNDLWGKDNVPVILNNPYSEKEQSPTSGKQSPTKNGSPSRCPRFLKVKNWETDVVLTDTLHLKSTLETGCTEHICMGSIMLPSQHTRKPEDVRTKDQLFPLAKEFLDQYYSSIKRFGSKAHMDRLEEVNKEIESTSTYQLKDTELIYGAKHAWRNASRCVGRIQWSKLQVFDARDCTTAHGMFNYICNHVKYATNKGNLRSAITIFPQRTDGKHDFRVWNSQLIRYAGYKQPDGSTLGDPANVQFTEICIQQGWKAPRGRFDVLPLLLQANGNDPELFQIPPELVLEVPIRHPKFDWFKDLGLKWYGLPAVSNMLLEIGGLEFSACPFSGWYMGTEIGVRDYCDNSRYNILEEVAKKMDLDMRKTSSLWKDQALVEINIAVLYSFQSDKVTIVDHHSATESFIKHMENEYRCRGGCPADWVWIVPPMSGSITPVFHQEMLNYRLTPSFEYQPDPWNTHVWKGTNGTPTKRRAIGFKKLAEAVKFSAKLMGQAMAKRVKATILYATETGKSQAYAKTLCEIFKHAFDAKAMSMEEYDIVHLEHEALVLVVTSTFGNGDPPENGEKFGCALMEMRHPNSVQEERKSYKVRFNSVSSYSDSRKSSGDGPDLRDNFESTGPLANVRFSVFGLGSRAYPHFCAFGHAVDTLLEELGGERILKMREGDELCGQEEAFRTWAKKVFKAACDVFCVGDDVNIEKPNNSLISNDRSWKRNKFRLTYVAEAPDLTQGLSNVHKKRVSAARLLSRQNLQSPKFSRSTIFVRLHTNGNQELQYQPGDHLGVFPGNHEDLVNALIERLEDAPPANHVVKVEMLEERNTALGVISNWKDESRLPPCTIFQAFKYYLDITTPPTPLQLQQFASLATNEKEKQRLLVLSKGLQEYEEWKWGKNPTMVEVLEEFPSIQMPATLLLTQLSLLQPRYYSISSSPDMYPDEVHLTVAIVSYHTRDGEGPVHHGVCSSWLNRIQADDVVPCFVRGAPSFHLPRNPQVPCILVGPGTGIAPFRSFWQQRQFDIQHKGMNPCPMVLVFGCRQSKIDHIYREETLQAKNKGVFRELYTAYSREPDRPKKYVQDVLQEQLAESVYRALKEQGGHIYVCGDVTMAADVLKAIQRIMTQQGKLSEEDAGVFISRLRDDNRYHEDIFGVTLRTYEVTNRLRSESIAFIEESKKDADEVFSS
rabbit Imidazoline 2 Central (I2C), CKB (gene 100009085), sequence (P00567 whole entry, looked up): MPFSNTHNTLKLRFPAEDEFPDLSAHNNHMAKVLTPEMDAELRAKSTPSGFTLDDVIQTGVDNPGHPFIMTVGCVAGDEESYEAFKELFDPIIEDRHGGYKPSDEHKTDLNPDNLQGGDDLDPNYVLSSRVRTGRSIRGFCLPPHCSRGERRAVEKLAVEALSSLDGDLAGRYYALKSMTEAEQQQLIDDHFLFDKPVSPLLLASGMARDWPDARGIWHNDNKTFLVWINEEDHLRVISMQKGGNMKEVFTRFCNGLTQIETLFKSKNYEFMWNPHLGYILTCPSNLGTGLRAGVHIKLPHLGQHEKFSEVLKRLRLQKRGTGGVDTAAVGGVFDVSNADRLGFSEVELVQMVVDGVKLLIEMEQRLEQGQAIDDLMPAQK
rat Acetylcholinesterase (AChE), Ache (gene 83817), sequence (P37136 whole entry, looked up): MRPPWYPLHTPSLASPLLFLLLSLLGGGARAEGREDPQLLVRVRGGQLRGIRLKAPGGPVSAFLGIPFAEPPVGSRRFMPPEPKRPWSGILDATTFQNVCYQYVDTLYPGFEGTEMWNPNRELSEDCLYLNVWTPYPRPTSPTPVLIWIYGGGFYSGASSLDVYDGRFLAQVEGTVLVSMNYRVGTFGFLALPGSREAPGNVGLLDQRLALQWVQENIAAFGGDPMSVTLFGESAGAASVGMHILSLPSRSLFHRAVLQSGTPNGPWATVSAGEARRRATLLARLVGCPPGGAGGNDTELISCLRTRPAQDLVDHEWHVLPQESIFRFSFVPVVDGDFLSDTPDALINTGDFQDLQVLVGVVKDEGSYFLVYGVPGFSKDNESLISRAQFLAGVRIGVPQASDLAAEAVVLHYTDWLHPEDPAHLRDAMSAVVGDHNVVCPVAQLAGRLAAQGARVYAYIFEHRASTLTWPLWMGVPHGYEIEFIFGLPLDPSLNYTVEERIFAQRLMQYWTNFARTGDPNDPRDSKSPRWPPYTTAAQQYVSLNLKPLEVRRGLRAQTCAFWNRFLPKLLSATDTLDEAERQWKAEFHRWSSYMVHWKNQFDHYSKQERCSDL

For one experiment, the target named is human Tyrosine Protein Kinase Receptor Tie-2 (Tie2), TEK (gene 7010) (UniProt Q02763). Nature of the experiment: NVS_ENZ_hTie2: NovaScreen (NVS) Enzymatic Assay for human Tyrosine Protein Kinase Receptor Tie-2 (Tie2) (AID 2283225). A digest of the protocol: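 Recombinant human Tie2 kinase activity was read cell-free by fluorescence with electrophoretic mobility shift, 1 hour after dosing. The screen used 25 uM in duplicate, then concentration-response up to 50 uM. Signal loss was scored against DMSO.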
human Tyrosine Protein Kinase Receptor Tie-2 (Tie2), TEK (gene 7010), sequence (Q02763 whole entry, looked up): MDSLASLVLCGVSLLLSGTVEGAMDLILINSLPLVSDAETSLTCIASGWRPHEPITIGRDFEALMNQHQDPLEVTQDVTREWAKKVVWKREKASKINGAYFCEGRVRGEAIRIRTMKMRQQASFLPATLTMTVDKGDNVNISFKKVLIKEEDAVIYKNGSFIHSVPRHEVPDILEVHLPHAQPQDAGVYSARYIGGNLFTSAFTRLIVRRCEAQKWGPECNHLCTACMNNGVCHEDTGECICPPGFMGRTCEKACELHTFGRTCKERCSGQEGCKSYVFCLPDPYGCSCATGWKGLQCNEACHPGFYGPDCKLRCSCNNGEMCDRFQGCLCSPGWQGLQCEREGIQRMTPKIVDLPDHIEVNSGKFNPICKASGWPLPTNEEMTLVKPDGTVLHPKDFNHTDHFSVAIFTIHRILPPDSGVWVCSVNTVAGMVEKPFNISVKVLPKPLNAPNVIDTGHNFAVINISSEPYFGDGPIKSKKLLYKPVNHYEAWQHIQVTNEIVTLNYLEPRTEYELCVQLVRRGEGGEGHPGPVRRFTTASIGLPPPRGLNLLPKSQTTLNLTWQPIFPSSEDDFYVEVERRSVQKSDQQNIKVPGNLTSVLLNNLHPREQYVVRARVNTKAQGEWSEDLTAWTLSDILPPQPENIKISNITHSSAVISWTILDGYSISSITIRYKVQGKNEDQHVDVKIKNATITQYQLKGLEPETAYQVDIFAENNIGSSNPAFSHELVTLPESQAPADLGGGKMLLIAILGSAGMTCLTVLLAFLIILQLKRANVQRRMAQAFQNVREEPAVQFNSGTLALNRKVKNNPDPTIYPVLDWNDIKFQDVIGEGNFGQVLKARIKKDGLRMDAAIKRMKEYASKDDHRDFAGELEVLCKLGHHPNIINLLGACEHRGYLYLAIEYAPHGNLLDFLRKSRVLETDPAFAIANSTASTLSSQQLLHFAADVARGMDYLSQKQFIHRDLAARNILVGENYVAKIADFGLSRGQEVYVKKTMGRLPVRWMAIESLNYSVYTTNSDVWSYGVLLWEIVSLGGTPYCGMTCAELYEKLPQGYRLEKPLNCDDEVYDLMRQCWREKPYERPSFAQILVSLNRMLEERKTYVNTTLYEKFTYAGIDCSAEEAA
Turning to `Nc1c(Cl)c(Cl)nc(C(=O)O)c1Cl`, the result was inactive.

On to `CC(C)C1(C)N=C(c2ncccc2C(=O)O)NC1=O` (configuration not stated), for which the outcome was inactive.

With `Nc1cnn(-c2ccccc2)c(=O)c1Cl`, the outcome was inactive.

`OC(c1ccc(Cl)cc1)(c1ccc(Cl)cc1)C(Cl)(Cl)Cl`: the result was inactive.

For another experiment, the target named is rabbit Imidazoline 2 Central (I2C), CKB (gene 100009085) (UniProt P00567). The experiment in a line: NVS_ENZ_rabI2C: NovaScreen (NVS) Enzymatic Assay for rabbit Imidazoline 2 Central (I2C) (AID 2283228). A digest of the protocol:
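Rabbit brain membranes, cell-free; readout by filter-based scintillation counting 1.5 hours after dosing, loss of signal vs DMSO. Initial duplicate test at 25 uM, then concentration-response with 50 uM top concentration.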
As usually defined, the AC50 is the concentration giving half of the maximal activity seen. With `Cc1ccc(N=CN(C)C=Nc2ccc(C)cc2C)c(C)c1`, the AC50 is 1.21 µM (active).

For the compound `CCN(CC)C(=O)C(C)Oc1cccc2ccccc12` (configuration not stated), the compound was called inactive.

Turning to `Cn1c(-c2ccccc2)cc(-c2ccccc2)[n+]1C`, the AC50 is 12 µM (active).

A further experiment has as its target rat Acetylcholinesterase (AChE), Ache (gene 83817) (UniProt P37136). The experiment in a line: NVS_ENZ_rAChE: NovaScreen (NVS) Enzymatic Assay for rat Acetylcholinesterase (AChE) (AID 2283233). A digest of the protocol:
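Rat brain membrane acetylcholinesterase activity measured colorimetrically 0.33 h after compound addition, loss of signal relative to DMSO. Primary screen in duplicate at 25 uM; actives re-run as concentration-response with 50 uM top concentration.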
For `CNC(=O)Oc1cccc2ccccc12`, the AC50 is 6.15 µM (active).

For the compound `CCNC(=O)NC(=O)C(C#N)=NOC`, the compound was classed as inactive.

Regarding `O=c1n(Cl)c(=O)n(Cl)c(=O)n1Cl`, the result was inactive.

For the compound `Nc1c(Cl)c(Cl)nc(C(=O)O)c1Cl`, the result was inactive.

Turning to `CCOP(=O)(OCC)Oc1nc(Cl)c(Cl)cc1Cl`, the AC50 was 0.488 µM (active).

In the case of `CC(C)N1C(=O)N(c2ccccc2)CSC1=NC(C)(C)C`, the compound was called inactive.

Take `N#CN=C1SCCN1Cc1ccc(Cl)nc1`: the AC50 is 16.6 µM (active).

The target in a further experiment is rat Catechol-O-Methyl Transferase (COMT), Comt (gene 24267) (UniProt P22734). The experiment in a line: NVS_ENZ_rCOMT: NovaScreen (NVS) Enzymatic Assay for rat Catechol-O-Methyl Transferase (COMT) (AID 2283235). An outline of the steps: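 Cell-free enzyme activity with protein extracted from rat dorsal striatum, measured by HPLC with absorbance detection. Compounds screened at 25 uM in duplicate; actives then run in concentration-response up to 50 uM, loss of signal versus DMSO.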
rat Catechol-O-Methyl Transferase (COMT), Comt (gene 24267), sequence (P22734 whole entry, looked up): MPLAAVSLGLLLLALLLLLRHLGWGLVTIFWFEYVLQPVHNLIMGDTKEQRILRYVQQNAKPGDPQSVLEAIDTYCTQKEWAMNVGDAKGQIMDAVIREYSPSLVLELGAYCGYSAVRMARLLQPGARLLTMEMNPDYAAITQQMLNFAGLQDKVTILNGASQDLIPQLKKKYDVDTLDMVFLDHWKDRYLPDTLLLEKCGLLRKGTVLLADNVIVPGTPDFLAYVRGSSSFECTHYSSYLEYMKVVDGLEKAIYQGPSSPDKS
Consider `O=P(O)(O)CCCl`, for which the outcome was inactive.

In the case of `CCOP(=O)(OCC)Oc1nc(Cl)c(Cl)cc1Cl`, the outcome was inactive.

As to `Cc1nc(N(C)C)nc(OC(=O)N(C)C)c1C`, the AC50 is 0.991 µM (active).

The next experiment addresses rat Constitutive Nitric Oxide Synthase (CNOS), Nos1 (gene 24598) (UniProt P29476). The experiment in a line: NVS_ENZ_rCNOS: NovaScreen (NVS) Enzymatic Assay for rat Constitutive Nitric Oxide Synthase (CNOS) (AID 2283236). An outline of the steps: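 Enzyme activity in rat brain membrane preparation, read 1 h after dosing by filter-based radiometric scintillation counting. Primary screen in duplicate at 25 uM; actives (e.g., ≥30% inhibition) then run in concentration-response up to 50 uM.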
For the compound `CCNC(=O)NC(=O)C(C#N)=NOC`, the AC50 was 9.03 µM (active).

`CCN(CC)c1nc(C)cc(OP(=S)(OC)OC)n1`: the compound was classed as inactive.

As to `CC(C)NC(=O)N1CC(=O)N(c2cc(Cl)cc(Cl)c2)C1=O`, the AC50 is 25 µM (active).

For another experiment, the system named is rat Monoamine Oxidase, MAO-A, Peripheral (MAOAP), gene 29253. The experiment in a line: NVS_ENZ_rMAOAP: NovaScreen (NVS) Enzymatic Assay for rat Monoamine Oxidase, MAO-A, Peripheral (MAOAP) (AID 2283237). A digest of the protocol:
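Rat liver mitochondrial membranes served as the MAO-A source, with enzyme activity measured by radiometric scintillation counting 1.17 hours after dosing. Loss of signal was fitted against DMSO; primary screen used 25 uM in duplicate, follow-up used concentration series.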
`CC(C)N1C(=O)N(c2ccccc2)CSC1=NC(C)(C)C`: the result was inactive.

Regarding `COc1cc(OC)nc(NC(=O)NS(=O)(=O)c2ncccc2OCC(F)(F)F)n1`, the outcome was inactive.

On to `Cc1nc(N(C)C)nc(OC(=O)N(C)C)c1C`, for which the AC50 is 10.4 µM (active).

A further experiment has as its target rat Monoamine Oxidase, MAO-B, Central (MAOBC), Maob (gene 25750) (UniProt P19643). Nature of the experiment: NVS_ENZ_rMAOBC: NovaScreen (NVS) Enzymatic Assay for rat Monoamine Oxidase, MAO-B, Central (MAOBC) (AID 2283238). A digest of the protocol: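 Rat brain tissue extract served as the cell-free MAO-B source; enzyme activity was read by scintillation counting 1.17 hours after compound addition. Loss of signal versus DMSO baseline was fitted; primary single-concentration screen at 25 uM, follow-up concentration-response up to 50 uM.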
As for `CNC(=O)Oc1cccc2ccccc12`, the AC50 was 6.28 µM (active).

`CC1(C)CCC(=Cc2ccc(Cl)cc2)C1(O)Cn1cncn1` (configuration not stated): the compound was classed as inactive.

On to `N#Cc1c[nH]cc1-c1cccc2c1OC(F)(F)O2`, for which the compound was classed as inactive.

On to `Cc1ccc(N=CN(C)C=Nc2ccc(C)cc2C)c(C)c1`, for which the compound was classed as inactive.
